Measured values as given in PubChem BioAssay (NCI).
About 83,000 compounds went through this panel and 20% of them were active in at least one assay; those are over-represented in the sample as a whole.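 Values shown are percent growth following 48 h exposure of cells in 96-well plates to a single concentration of compound; below 10 was considered active.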 The source made the active and inactive calls.

Experiments:
Experiment in all cases: NCI-60 one-dose screen, 48 h (100 = growth as untreated, 0 = no growth, -100 = all killed)
Conditions in all cases: 10 µM
NCI-H23 lung = test system: NCI-H23 lung
NCI-H226 lung = test system: NCI-H226 lung
HOP-62 NSCLC = test system: HOP-62 NSCLC
NCI-H460 lung = test system: NCI-H460 lung
HOP-92 NSCLC = test system: HOP-92 NSCLC
NCI-H522 lung = test system: NCI-H522 lung
786-0 renal = test system: 786-0 renal
COLO 205 colon = test system: COLO 205 colon
A549/ATCC NSCLC = test system: A549/ATCC NSCLC
NCI-H322M lung = test system: NCI-H322M lung

| SMILES | growth (NCI-H23 lung) | growth (NCI-H226 lung) | growth (HOP-62 NSCLC) | growth (NCI-H460 lung) | growth (HOP-92 NSCLC) | growth (NCI-H522 lung) | growth (786-0 renal) | growth (COLO 205 colon) | growth (A549/ATCC NSCLC) | growth (NCI-H322M lung) |
| --- | --- | --- | --- | --- | --- | --- | --- | --- | --- | --- |
| CCOC(=O)CSc1c([N+](=O)[O-])ncn1C | 95.6% (inactive) | 105% (inactive) | 98.6% (inactive) | 104% (inactive) | 113% (inactive) | 99.9% (inactive) | 111% (inactive) | 110% (inactive) |  |  |
| Cc1cc(Cc2cc(C)c(N)cc2N)c(N)cc1N | 86.6% (inactive) | 81.7% (inactive) | 88.1% (inactive) | 101% (inactive) | 91.4% (inactive) | 89.4% (inactive) | 104% (inactive) | 92.8% (inactive) | 85.2% (inactive) |  |
| N#Cc1ccc(OC(=O)Nc2ccc(Cl)c(Cl)c2)cc1 | 39.6% (inactive) | 63.7% (inactive) |  | 99.8% (inactive) |  | 24.5% (inactive) | 89.5% (inactive) | 96.3% (inactive) | 47.2% (inactive) | 89.4% (inactive) |
| Nc1ncnc2c1nc(N)n2C1OC(CO)C(O)C1O (configuration not stated) | -22.9% (active) | -75.4% (active) | -52.9% (active) | -60.3% (active) | -29.8% (active) | -63.3% (active) | -85.6% (active) | -86.8% (active) | -25.8% (active) |  |
| C=CCCCCCCCCCOC(C)=O | 100% (inactive) | 96.7% (inactive) |  | 109% (inactive) | 90.2% (inactive) | 102% (inactive) | 108% (inactive) | 110% (inactive) |  | 102% (inactive) |
| CC(=O)NC(N)=S | 103% (inactive) | 103% (inactive) | 110% (inactive) | 105% (inactive) | 89.7% (inactive) | 95.6% (inactive) | 105% (inactive) | 120% (inactive) | 96.1% (inactive) |  |
| CC(=O)OC(C(=O)O)c1ccccc1 (configuration not stated) | 111% (inactive) | 110% (inactive) | 112% (inactive) |  | 80.4% (inactive) | 107% (inactive) | 109% (inactive) | 118% (inactive) | 106% (inactive) |  |
| COCCCC/C(=N\OCCN)c1ccc(C(F)(F)F)cc1 | 100% (inactive) | 101% (inactive) |  | 106% (inactive) | 63.2% (inactive) |  | 100% (inactive) | 101% (inactive) | 102% (inactive) |  |
| CC(C)=NNC(N)=S | 77.7% (inactive) | 83.7% (inactive) |  | 83.4% (inactive) | 85.8% (inactive) | 88% (inactive) | 104% (inactive) | 83.5% (inactive) | 92.6% (inactive) | 104% (inactive) |
| Cc1cc(=O)n(-c2ccc(F)cc2)[nH]1 | 103% (inactive) | 98.3% (inactive) |  | 106% (inactive) |  | 97.6% (inactive) | 105% (inactive) | 107% (inactive) | 102% (inactive) | 95.6% (inactive) |
| COC(=O)Nc1nc2ccc(C(=O)c3cccs3)cc2[nH]1 | 14.2% (inactive) | 0.146% (active) |  | 7.45% (active) | 63.9% (inactive) |  | 19% (inactive) | -40% (active) | 19.5% (inactive) |  |
| Cc1cc(OCCO)cc(C)c1Cl | 106% (inactive) | 108% (inactive) | 111% (inactive) | 114% (inactive) | 114% (inactive) | 114% (inactive) | 97.3% (inactive) | 123% (inactive) | 104% (inactive) |  |
| COc1cccc(O)c1O | 56.3% (inactive) | 101% (inactive) |  | 103% (inactive) | 93.7% (inactive) | 79% (inactive) | 88.1% (inactive) | 108% (inactive) |  | 98.6% (inactive) |
| O=C1C=CC(=O)N1c1ccc(I)cc1Cl | 100% (inactive) | 108% (inactive) | 90.7% (inactive) | 109% (inactive) |  | -29.7% (active) | 97% (inactive) | 113% (inactive) | 46% (inactive) |  |
| CCOC(=O)CNN | 102% (inactive) | 90.7% (inactive) |  | 99.6% (inactive) | 99.4% (inactive) | 96.7% (inactive) | 106% (inactive) | 110% (inactive) | 101% (inactive) | 98% (inactive) |
| O=C(O)/C=C/c1ccc2c(c1)CCC2 | 113% (inactive) | 105% (inactive) | 94.6% (inactive) | 103% (inactive) |  |  | 101% (inactive) | 105% (inactive) |  |  |
| Cc1nc2ccccc2c2nnc(SCC(=O)N(Cc3ccccc3)c3ccccc3)n12 | 89.1% (inactive) | 94% (inactive) | 95.7% (inactive) | 107% (inactive) | 82.5% (inactive) | 70.9% (inactive) | 103% (inactive) | 101% (inactive) |  |  |
| Clc1ccc(-c2nnc(-c3cccc4ccccc34)o2)cc1 | 83.6% (inactive) | 87.6% (inactive) |  | 96.4% (inactive) |  | 83.5% (inactive) | 110% (inactive) | 101% (inactive) |  | 112% (inactive) |

| SMILES | growth (NCI-H23 lung) | growth (NCI-H226 lung) | growth (HOP-62 NSCLC) | growth (NCI-H460 lung) | growth (HOP-92 NSCLC) | growth (NCI-H522 lung) | growth (786-0 renal) | growth (COLO 205 colon) | growth (A549/ATCC NSCLC) | growth (NCI-H322M lung) |
| --- | --- | --- | --- | --- | --- | --- | --- | --- | --- | --- |
| CCc1nc(N)nc(N)c1-c1ccc(Cl)cc1 | 64.4% (inactive) | 65.7% (inactive) | 64.2% (inactive) | 21.2% (inactive) | 97.7% (inactive) | 83% (inactive) | 35.9% (inactive) | 76.5% (inactive) | 26.6% (inactive) |  |
| O=C(O)CCCc1ccccc1 | 103% (inactive) | 108% (inactive) |  | 115% (inactive) | 105% (inactive) |  | 97.4% (inactive) | 110% (inactive) | 102% (inactive) |  |
| Cc1ncc(C#N)c(N)n1 | 99% (inactive) | 94.8% (inactive) |  | 102% (inactive) | 87.1% (inactive) | 102% (inactive) | 96.4% (inactive) | 107% (inactive) |  | 89.1% (inactive) |
| CC12CC3CC1C(C(=O)O2)C3C(=O)O (configuration not stated) | 96.8% (inactive) | 105% (inactive) | 98.9% (inactive) | 108% (inactive) | 107% (inactive) | 96% (inactive) | 108% (inactive) | 102% (inactive) |  |  |
| COc1cc([C@@H]2c3cc4c(cc3[C@H](O)[C@H]3COC(=O)[C@H]23)OCO4)cc(OC)c1OC | 13.1% (inactive) | -9.84% (active) |  | 9.21% (active) | 11.3% (inactive) |  | 12.4% (inactive) | -57.8% (active) | 14.2% (inactive) |  |
| Cc1ccccc1N=C(c1ccccc1)C1C(=O)c2ccccc2C1=O | 87.6% (inactive) | 90.4% (inactive) | 98.8% (inactive) | 101% (inactive) | 72.7% (inactive) | 59% (inactive) | 88.6% (inactive) | 103% (inactive) |  |  |
| COC(=O)Nc1cccc(Cl)c1OC | 107% (inactive) | 96.5% (inactive) |  | 38.2% (inactive) |  | 92.7% (inactive) | 104% (inactive) | 127% (inactive) | 106% (inactive) | 107% (inactive) |
| CC1CCC(C(=O)O)N1 (configuration not stated) |  | 97.3% (inactive) |  |  |  |  |  |  |  |  |
| Cc1cc(N)c(S(=O)(=O)O)c(N)c1 |  | 99.6% (inactive) |  |  |  |  |  |  |  |  |
| O=C(Nc1cc(-c2ccccc2)[nH]n1)c1ccc(Cl)cc1 |  | 88.4% (inactive) | 88.3% (inactive) | 56% (inactive) | 81.4% (inactive) | 72.5% (inactive) | 79.5% (inactive) | 104% (inactive) | 70.3% (inactive) | 79.4% (inactive) |
| CCOC(=O)c1[nH]c(C)c(C(C)=O)c1C |  | 103% (inactive) | 89.7% (inactive) | 103% (inactive) | 51% (inactive) | 83.8% (inactive) | 83.5% (inactive) | 115% (inactive) | 105% (inactive) | 101% (inactive) |
| O=S(=O)(O)C(Nc1ccccc1)c1ccccc1 (configuration not stated) |  | 91.5% (inactive) | 100% (inactive) | 102% (inactive) |  | 102% (inactive) | 100% (inactive) | 103% (inactive) | 103% (inactive) | 97.6% (inactive) |
| Cn1cnc2nc(Cl)nc(Cl)c21 |  |  | 8.69% (active) | -9.25% (active) |  |  | 4.6% (active) | -29.3% (active) | 17.2% (inactive) | 34.1% (inactive) |
| COc1ccc(Oc2c(I)cc(CC(NC(C)=O)C(=O)O)cc2I)cc1 (configuration not stated) |  | 73% (inactive) | 80.9% (inactive) | 104% (inactive) |  | 103% (inactive) | 71.7% (inactive) | 108% (inactive) | 87.3% (inactive) | 102% (inactive) |
| O=C(NN=C1CCCCC1)C(=O)NN=C1CCCCC1 |  | 101% (inactive) | 98.1% (inactive) | 117% (inactive) | 101% (inactive) | 98.7% (inactive) | 105% (inactive) | 106% (inactive) | 116% (inactive) | 124% (inactive) |
| O=C1C=C(Nc2ccc([N+](=O)[O-])cc2)c2ccccc2C1=O |  | 77.6% (inactive) | 51.9% (inactive) | 46.4% (inactive) |  | 21.5% (inactive) | 66.6% (inactive) | 105% (inactive) | 33.3% (inactive) | 75.3% (inactive) |
| CC(=O)c1sc2c(c1OC(=O)c1ccc(Cl)cc1Cl)c(=O)n(-c1ccccc1)c(=S)n2-c1ccccc1 |  | 3.85% (active) | 9.38% (active) | 25.2% (inactive) |  | -35% (active) | -7.98% (active) | 5.77% (active) | 32.1% (inactive) | -37.3% (active) |
